# Measured values reported in PubChem BioAssay (EPA / NIEHS).
# Several values for one entry are separate records, joined by “and”; a condition that tells them apart may be missing. Identical values can stand only once. Activity calls are given as the source filed them. Rule for the calls: active = hit-call score of the fitted dose curve at least 0.9, where 1 is the maximum; inactive = score below 0.9.
# Test system: TTR (gene 7276)
# Assay: CCTE_GLTED_hTTR_0.125uM: CCTE's human Transthyretin (hTTR) Inhibition Assay, with 0.125uM TTR, Great Lakes Toxicology and Ecology Division (GLTED) Lab (AID 2284431)
# Procedure, shortened: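 Cell-free displacement of the fluorescent probe ANSA from human TTR (0.125uM) after 2 h incubation with test chemical. Fluorescence read at 380 nm excitation/475 nm emission; loss of signal fitted relative to DMSO baseline.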
row,SMILES,AC50
1,O=[N+]([O-])c1ccccc1O,34.8 µM (active) and 21.1 µM (active)
2,O=C1c2ccccc2C(=O)C1C(=O)C(c1ccccc1)c1ccc(Cl)cc1 (configuration not stated),3.48 µM (active)
3,O=[N+]([O-])c1ccc(Cl)c([N+](=O)[O-])c1,4.83 µM (active)
4,COc1nn(C(=O)NS(=O)(=O)c2ccccc2OC(F)(F)F)c(=O)n1C,9.99 µM (active)
5,O=S1(=O)OC(c2cc(Br)c(O)c(Br)c2)(c2cc(Br)c(O)c(Br)c2)c2ccccc21,0.109 µM (active)
6,CCCCCCCCCCCCc1cccc(S(=O)(=O)O)c1,6.89 µM (active)
7,Oc1cc(Cl)c(Cl)cc1Cl,0.114 µM (active)
8,O=C(CBr)c1ccc(O)cc1,4.69 µM (active)
9,O=C(NC(=O)c1c(F)cccc1F)Nc1cc(Cl)c(OC(F)(F)C(F)C(F)(F)F)cc1Cl (configuration not stated),2.76 µM (active)
10,CCCCCCCCCCCCOS(=O)(=O)O,2.56 µM (active) and 5.11 µM (active)
11,Nc1ccc(N)cc1,2.42 µM (active)
12,CCOCn1c(-c2ccc(Cl)cc2)c(C#N)c(Br)c1C(F)(F)F,0.0346 µM (active)
13,Oc1c(Br)cc(Br)cc1Br,0.0287 µM (active)
14,Cc1cc(Cl)ccc1O,14.9 µM (active)
15,CCOP(=S)(OCC)O/N=C(\C#N)c1ccccc1,2.07 µM (active)
16,Cc1cc(Cl)ccc1OCCCC(=O)O,2.64 µM (active)
17,O=C(O)COc1cc(Cl)c(Cl)cc1Cl,0.692 µM (active)
